Molecules are shown by their SMILES. About 83,000 compounds went through this panel and 20% of them were active in at least one assay; those are over-represented in the sample as a whole.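 Results are percent growth after 48 hours of single-concentration exposure. 100 means growth as in untreated cells, lower positive values show inhibition; negative values down to -100 show cell death.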 Activity calls are given as the source filed them. The calls were made as follows: active = growth percent below 10; inactive = the rest.

For the first test, the system named is PC-3 prostate. Description: NCI-60 one-dose screen, 48 h (100 = growth as untreated, 0 = no growth, -100 = all killed). Particulars: 10 µM unless noted.
As for `CCC(/C=C\C(C)=O)CC`, the growth was 91.3% (inactive).

In the case of `CCOC(=O)CO`, the growth was 101% (inactive).

`Cc1cc(=O)n(Nc2ccccc2)c(O)c1C#N`: the growth was 99.4% (inactive).

Turning to `CN(C)c1ccc(O)c2c1CC1CC3C(N(C)C)C(=O)C(C(N)=O)=C(O)C3(O)C(=O)C1=C2O` (centres undefined), the growth was 34.6% (inactive).

In the case of `COc1ccc2c(Cl)cc(NC(=O)Nc3c(C)cccc3C)nc2c1`, the growth is 72.4% (inactive).

Turning to `CC(=O)c1cccs1`, the growth was 98.3% (inactive).

Consider `O=Cc1ccc(F)cc1`, for which the growth is 101% (inactive).

With `O=C(O)c1ccc([N+](=O)[O-])cc1S(=O)(=O)O`, the growth was 100% (inactive).

As to `C=CCC(OC(C)=O)c1ccc(C(C)C)cc1` (centres undefined), the growth is 99.1% (inactive).

Consider `CCOc1ccc(C(=O)NCC(C)C)cc1`, for which the growth was 98.1% (inactive).

For `Cc1ccc(NC(=O)c2ccccc2Cl)cc1`, the growth is 89.6% (inactive).

In the case of `Cc1cc(NC(=O)c2ccccc2)c(Cl)cc1N`, the growth was 108% (inactive).

As for `CCCCNC(=O)c1ccc(OCC)cc1`, the growth is 90.9% (inactive).

Take `CC(=O)c1cccc(N(C)S(=O)(=O)c2ccc(C)cc2)c1`: the growth was 85.2% (inactive).

In the case of `CC(=O)c1cc(O)ccc1O`, the growth was 98.3% (inactive).

In the case of `Cc1nc(O)cc(=O)[nH]1`, the growth is 97% (inactive).

On to `CCOc1ccccc1NC(=O)CCl`, for which the growth was 83.5% (inactive).

Turning to `Cc1ccc(S(=O)(=O)CCCl)cc1`, the growth was 90.7% (inactive).

Turning to `CC(CCC#N)(CCC#N)C(=O)c1ccccc1`, the growth is 87.8% (inactive).

Consider `Cc1cc(CO)c(O)c(CO)c1`, for which the growth is 101% (inactive).

Take `O=Cc1ccc(Cl)c(Cl)c1`: the growth was 94.6% (inactive).

`CCN(C(C)=O)c1ccc([N+](=O)[O-])cc1`: the growth was 97.5% (inactive).

As to `Nc1cccc2cccc(O)c12`, the growth is 69.6% (inactive).

Take `Cc1cccc2ccccc12`: the growth is 95.5% (inactive).

Regarding `NC(=O)OCCO`, the growth was 98.5% (inactive).

In the case of `CCOC(=O)C(CCC#N)(CCC#N)C(=O)OCC`, the growth was 97.6% (inactive).

On to `N#CCCN1C(=O)CCC1C(=O)O` (centres undefined), for which the growth is 90.9% (inactive).

As to `COC(=O)c1cccc([N+](=O)[O-])c1`, the growth was 97.4% (inactive).

For the compound `O=C(CC(CC(=O)c1ccccc1)c1ccccn1)c1ccccc1`, the growth is 85.1% (inactive).

For `CC(=O)c1cccc(NS(=O)(=O)c2ccc(C)cc2)c1`, the growth was 78.9% (inactive).

Regarding `C=COC(=O)C(C)(C)C`, the growth is 95.3% (inactive).

As to `CSc1nc2[nH]ncc2c(=O)[nH]1`, the growth was 107% (inactive).

In the case of `CC(=O)c1ccc(C)cc1`, the growth was 106% (inactive).

On to `O=c1[nH]c(=O)c2cc(Cl)cc(Cl)c2[nH]1`, for which the growth is 93.7% (inactive).

Turning to `O=[N+]([O-])c1c(Cl)ncnc1Cl`, the growth was 90.3% (inactive).

With `O=C1NCC2CCCC1C2` (centres undefined), the growth was 114% (inactive).

With `OC(CBr)CCBr` (centres undefined), the growth is 87.5% (inactive).

A further test concerns SK-MEL-5 melanoma. The test is described as above. The conditions noted are these: 10 µM unless noted.
In the case of `CCC(/C=C\C(C)=O)CC`, the growth was 102% (inactive).

Consider `CCOC(=O)CO`, for which the growth was 107% (inactive).

In the case of `Cc1cc(=O)n(Nc2ccccc2)c(O)c1C#N`, the growth was 104% (inactive).

As to `CN(C)c1ccc(O)c2c1CC1CC3C(N(C)C)C(=O)C(C(N)=O)=C(O)C3(O)C(=O)C1=C2O` (centres undefined), the growth is 25.6% (inactive).

For `COc1ccc2c(Cl)cc(NC(=O)Nc3c(C)cccc3C)nc2c1`, the growth is 63.6% (inactive).

Consider `CC(=O)c1cccs1`, for which the growth is 110% (inactive).

For `O=Cc1ccc(F)cc1`, the growth was 99.8% (inactive).

Take `O=C(O)c1ccc([N+](=O)[O-])cc1S(=O)(=O)O`: the growth was 99.7% (inactive).

On to `C=CCC(OC(C)=O)c1ccc(C(C)C)cc1` (centres undefined), for which the growth is 117% (inactive).

With `CCOc1ccc(C(=O)NCC(C)C)cc1`, the growth is 101% (inactive).

`Cc1ccc(NC(=O)c2ccccc2Cl)cc1`: the growth was 107% (inactive).

Turning to `Cc1cc(NC(=O)c2ccccc2)c(Cl)cc1N`, the growth is 97.5% (inactive).

Regarding `CCCCNC(=O)c1ccc(OCC)cc1`, the growth is 103% (inactive).

`CC(=O)c1cccc(N(C)S(=O)(=O)c2ccc(C)cc2)c1`: the growth is 90.1% (inactive).

As for `CC(=O)c1cc(O)ccc1O`, the growth is 113% (inactive).

Take `Cc1nc(O)cc(=O)[nH]1`: the growth is 109% (inactive).

In the case of `CCOc1ccccc1NC(=O)CCl`, the growth is 71.2% (inactive).

In the case of `Cc1ccc(S(=O)(=O)CCCl)cc1`, the growth is 114% (inactive).

In the case of `CC(CCC#N)(CCC#N)C(=O)c1ccccc1`, the growth was 109% (inactive).

Take `Cc1cc(CO)c(O)c(CO)c1`: the growth was 108% (inactive).

As for `O=Cc1ccc(Cl)c(Cl)c1`, the growth was 110% (inactive).

Take `CCN(C(C)=O)c1ccc([N+](=O)[O-])cc1`: the growth was 96.2% (inactive).

Turning to `Nc1cccc2cccc(O)c12`, the growth is 86.9% (inactive).

As for `Cc1cccc2ccccc12`, the growth is 100% (inactive).

Regarding `NC(=O)OCCO`, the growth was 95.4% (inactive).

For the compound `CCOC(=O)C(CCC#N)(CCC#N)C(=O)OCC`, the growth was 102% (inactive).

In the case of `N#CCCN1C(=O)CCC1C(=O)O` (centres undefined), the growth was 110% (inactive).

For the compound `COC(=O)c1cccc([N+](=O)[O-])c1`, the growth was 98.9% (inactive).

Regarding `O=C(CC(CC(=O)c1ccccc1)c1ccccn1)c1ccccc1`, the growth was 95.4% (inactive).

Take `CC(=O)c1cccc(NS(=O)(=O)c2ccc(C)cc2)c1`: the growth was 60.2% (inactive).

Regarding `C=COC(=O)C(C)(C)C`, the growth is 99.9% (inactive).

Consider `CSc1nc2[nH]ncc2c(=O)[nH]1`, for which the growth was 92.8% (inactive).

For `CC(=O)c1ccc(C)cc1`, the growth is 105% (inactive).

Take `O=c1[nH]c(=O)c2cc(Cl)cc(Cl)c2[nH]1`: the growth is 103% (inactive).

On to `O=[N+]([O-])c1c(Cl)ncnc1Cl`, for which the growth was 111% (inactive).

In the case of `O=C1NCC2CCCC1C2` (centres undefined), the growth was 107% (inactive).

Take `OC(CBr)CCBr` (centres undefined): the growth is 101% (inactive).

(Values after PubChem BioAssay (NCI).)
